Pol kappa inh = DNA polymerase kappa (human) inhibition. Q9UBT6. purified Pol kappa, fluorescent DNA synthesis assay, 10 min. Potency, µM (series often up to 107 µM), for inactives: at the top dose activity, negative = inhibition, actives largely listed as inhibitors. hit rate 0.53% among 400,000. AID 588579; further: on the % scale 0 is the no-effect control and ±100 the full control effect
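First, compounds were pin-transferred onto 10 nM Pol kappa. After 15 min at room temperature, substrate was added to 50 nM final. Fluorescence was then measured kinetically at 0 and 10 min.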
POLB inh = inhibitors of human DNA polymerase beta; hit rate 1.3% among 340,000; AID 485314; Pol beta primer extension/strand displacement, fluorescence kinetic; Potency, µM (highest dose often 114 µM), for the others: at the top dose activity change, negative = inhibition, usual class: inhibitors; P06746; further: on the % scale 0 is the no-effect control and ±100 the full control effect
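Preincubation: enzyme (10 nM) with compound, 15 min, RT. Reaction: substrate added to 50 nM final. Reads: 0 and 10 min. Analysis: normalized, Hill fit.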
APEX1 inh = blocks human APE1 abasic DNA cleavage. recombinant APE1, TAMRA/BHQ-2 abasic DNA cleavage fluorescence. Potency, µM (series often up to 65.8 µM), without a hit: top-dose activity change, negative = inhibition, actives largely listed as inhibitors. hit rate 0.35% among 350,000;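 further: plate controls were vehicle for no effect and reference inhibitor for full effect; nearly all actives have a fitted effect of over 55% in size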
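Quantitative HTS: incision of a TAMRA/BHQ-2 double-stranded substrate bearing a tetrahydrofuran abasic site by 0.75 nM APE1 raises fluorescence. Substrate 50 nM final, added after 15 min compound preincubation at room temperature; progress as third-minus-first kinetic read difference.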
Pol iota inh = inhibitors of human DNA polymerase iota | Pol iota fluorescent replication assay, 10 min | hit rate 1% among 390,000 | Q9UNA4 | AID 588590 | Potency, µM (top dose mostly 115 µM), without a hit: at the top dose activity, negative = inhibition, actives largely listed as inhibitors
Target sequence (Q9UNA4 whole entry, looked up): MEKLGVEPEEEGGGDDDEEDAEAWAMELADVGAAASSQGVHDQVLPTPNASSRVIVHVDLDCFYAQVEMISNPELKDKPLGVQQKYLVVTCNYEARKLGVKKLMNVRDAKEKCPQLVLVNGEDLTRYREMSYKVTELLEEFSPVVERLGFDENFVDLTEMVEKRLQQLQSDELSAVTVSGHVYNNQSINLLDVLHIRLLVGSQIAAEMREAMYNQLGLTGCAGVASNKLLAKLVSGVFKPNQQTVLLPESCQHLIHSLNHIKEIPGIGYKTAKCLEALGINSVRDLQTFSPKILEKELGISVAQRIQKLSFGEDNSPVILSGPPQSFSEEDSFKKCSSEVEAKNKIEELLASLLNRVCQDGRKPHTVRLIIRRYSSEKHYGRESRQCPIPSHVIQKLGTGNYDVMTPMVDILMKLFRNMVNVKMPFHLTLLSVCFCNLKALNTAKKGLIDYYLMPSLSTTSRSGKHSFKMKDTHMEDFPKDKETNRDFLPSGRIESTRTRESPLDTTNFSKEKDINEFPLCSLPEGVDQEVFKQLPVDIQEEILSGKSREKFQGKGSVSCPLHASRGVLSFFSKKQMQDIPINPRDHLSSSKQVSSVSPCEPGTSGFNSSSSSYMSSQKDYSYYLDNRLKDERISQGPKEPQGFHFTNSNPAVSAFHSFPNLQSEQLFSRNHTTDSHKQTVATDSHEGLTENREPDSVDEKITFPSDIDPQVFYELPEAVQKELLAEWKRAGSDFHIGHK
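Fluorescent replication assay read twice, at 0 min and 10 min after adding 50 nM (final) substrate. Enzyme (10 nM) and compounds were first incubated 15 min at room temperature; enzyme-free buffer wells were negative controls.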
L3MBTL1 inh = inhibitors of human L3MBTL1 | Q9Y468 | AlphaScreen L3MBTL1–H3K9me1 peptide binding | Potency, µM (doses to about 57.1 µM), without a hit: top-dose activity, negative = inhibition, actives largely listed as inhibitors | hit rate 0.66% among 230,000; further: on the % scale 0 is the no-effect control and ±100 the full control effect; nearly all actives have a fitted effect of over 60% in size
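AlphaScreen assay: L3MBTL1 (50 nM final) was preincubated 30 min at room temperature with biotinylated H3(1-15)K9me1 peptide (75 nM final), then 30 min with library compounds; streptavidin donor and nickel chelate acceptor beads (10 ug/mL final) added, 30 min dark.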
Pol eta inh = inhibitors of human DNA polymerase eta; recombinant Pol eta, fluorescent DNA replication assay; Potency, µM (series often up to 114 µM), for the others: at the top dose activity change, negative = inhibition, actives largely listed as inhibitors; hit rate 1.2% among 390,000; AID 588591; further: on the % scale 0 is the no-effect control and ±100 the full control effect
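Fluorescent replication assay: 50 nM final substrate added after a 15 min room-temperature compound preincubation with 10 nM enzyme. Signal taken at 0 min and again at 10 min.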
* hit, by the source's call; ? = inconclusive; . = no result shown; [ ] = dose if it differs, or a comment. Rows were chosen to be rich in hits. Some 2.5% of all compounds tested hit in one or more screens of this group. The call rests on the fitted dose curve; in most records, active means well fitted curve in the direction sought with a large enough effect; inconclusive means small, poorly fitted or top-dose-only effect, or another doubt; inactive means no such curve, though single readings can be large; an effect the other way counts as inactive or inconclusive. Potency means the concentration at half of the fitted maximal effect.

SMILES | Pol kappa inh | POLB inh | APEX1 inh | Pol iota inh | L3MBTL1 inh | Pol eta inh
CCOC(=O)COc1nc(-c2ccco2)cc(-c2ccco2)c1C#N | ? | ? | -1.4% | 50.1µM* | -5.6% | -0.8%
O/N=C/c1cc(Br)ccc1OCc1ccc(F)cc1 | -22.9% | . | . | 7.4% | . | -8.3%
COc1ccccc1NS(=O)(=O)c1cccc(-n2c(O)c(C=Nc3ccccc3C(=O)O)c3ccccc3c2=O)c1 | -41.6% | 56.2µM* | -4.7% | ? | -19.9% | 20µM*
CC(=O)C1=C(c2cccc([N+](=O)[O-])c2)N(C(C)=O)n2c(nnc2-c2ccc(C)cc2)S1 | 4.1%[60.1 µM] | ? | . | 4.0% | . | -13.3%
CCOc1ccccc1C(=O)NCC(=O)OCC(=O)c1ccc2c(c1)OCCO2 | -35.8% | 70.8µM* | -1.8% | ? | 17.3% | 3.3%
CCOC(=O)/C=C1\SCC(=O)N1Cc1nnc(-c2ccccc2Br)o1 | -7.1% | 22.4µM* | 26.0% | ? | . | ?
Cc1cccc(CNC(=O)c2cc3cc(S(=O)(=O)N4CCCCC4)ccc3n2C)c1 | -3.0%[60.1 µM] | -9.0% | . | 15.0% | . | -3.8%
Cc1cc(SCC(=O)N/N=C/c2ccc(O)cc2O)nc2ccccc12 | -9.3% | 1.8% | 32.8% | 12.1% | -4.5% | -11.6%
CCC(=O)Nc1sc2c(c1C(=O)Nc1ccccc1C)CCC(C)C2 (configuration not stated) | -3.8%[60.1 µM] | 1.1% | . | 29.5% | . | -17.7%
c1nc(SSc2ncnc3nc[nH]c23)c2[nH]cnc2n1 | -5.3% | . | . | ? | . | -11.0%
CC(=O)c1ccccc1OCC(O)CN1CCN(CCN2C(=O)c3cccc4cccc(c34)C2=O)CC1 (configuration not stated) | -15.2% | 39.8µM* | 1.5% | 22.5% | -8.5% | -1.2%
CN(Cc1ccco1)c1cc(-c2ccoc2)ncn1 | 25.1µM* | . | ? | . | . | .
Cc1ccc2c(c1)cc(C(=O)NCc1ccc(F)cc1)n2C | -6.7% | ? | . | 29.7% | . | -18.6%
CCn1nc(C)c(CNC(=O)c2ccc(OC3CCN(Cc4ccccn4)CC3)cc2)c1C | -2.4% | 28.4% | 39.6% | 25.5% | . | -19.0%
Cc1cc(=O)oc2cc(OCC(=O)c3ccc4c(c3)NC(=O)CO4)ccc12 | -14.8% | ? | 15.7% | 3.16µM* | 1.2% | ?
Cc1c(Cl)cccc1NC(=O)CN1C(=O)CCn2nc(-c3cccn3C)cc21 | -2.4%[60.1 µM] | 3.0% | . | 13.8% | . | -12.5%
O=C(NCc1ccco1)c1ccc(Cn2c(SCc3ccc(F)cc3)nc3cccnc32)cc1 | -27.8% | -15.5% | . | 11.5% | . | -1.3%
COc1ccc(CN2C(=O)C(NC(=O)c3ccccc3OC)(C(F)(F)F)N=C2c2ccccc2)cc1 (configuration not stated) | 7.5% | 16.5% | . | 10.5% | . | -10.4%
COc1ccc(/C=C(\C#N)C(=O)Nc2cccc3ncccc23)cc1OC | -12.5% | -1.8% | -0.9% | 5.7% | . | -6.2%
COc1ccc(CCNC(=O)C(=O)NCC(c2cccs2)S(=O)(=O)c2ccccc2)cc1 (configuration not stated) | -20.8%[60.1 µM] | ? | . | 89.1µM* | . | -14.5%
Cc1csc(NC(=O)CSc2nc(C(C)C)nc3ccccc23)n1 | -3.6% | 4.8% | 25.6%[12.4 µM] | 23.5% | . | -11.0%
O=C(CN1CCOCC1)N/N=C/c1ccc(-c2ccc(C(=O)O)cc2)o1 | -28.9% | ? | ? | -0.3% | . | 39.8µM*
CCc1ccccc1NC(=O)Cn1ncc2c(C)n(Cc3ccccc3F)c(C)c2c1=O | -5.0% | 8.0% | . | 49.5% | . | -8.5%
Cc1cc(C)c2oc(C(=O)Nc3ccc(S(=O)(=O)Nc4nccs4)cc3)cc(=O)c2c1 | ? | ? | -6.6% | 79.4µM* | . | ?
O=C(Cc1ccc(F)cc1)NCCc1csc2nc(-c3ccc(Cl)cc3)nn12 | -6.5%[60.1 µM] | 3.3% | . | 32.2% | . | -19.5%
SMILES | Pol kappa inh | POLB inh | APEX1 inh | Pol iota inh | L3MBTL1 inh | Pol eta inh
CC(C)C(=O)NC(c1cccs1)c1cc([N+](=O)[O-])c2cccnc2c1O (configuration not stated) | -8.8% | -0.7% | 26.2% | 32.7% | 10µM* | ?
O=C(N/N=C/c1cccc([N+](=O)[O-])c1)c1cc(-c2ccc3c(c2)OCO3)n[nH]1 | ? | -23.3% | -7.0% | ? | . | 17.8µM*
COC(=O)c1cc(C(=O)OC)cc(-n2c(C)cc(C=O)c2C)c1 | -7.3% | 7.5% | -2.6% | 65.0% | -0.7% | -20.3%
O=C(OC(C(=O)O)C(OC(=O)c1ccccc1)C(=O)NCc1ccccc1)c1ccccc1 (configuration not stated) | -6.2% | 27.2% | 13.7% | 89.1µM* | 9.4% | -9.5%
CCc1cc2c(=O)c(-c3nc4ccccc4n3C)coc2c(CN2CCCCC2C)c1O (configuration not stated) | -97.3% | 28.2µM* | ? | 31.6µM* | . | ?
CC(=NO)C1(C)CC=CCC1CO (configuration not stated) | . | . | . | . | . | -5.6%
Cc1ccccc1Nc1c(-c2ccc(Cl)cc2)nc2c(C)cccn12 | 4.8% | -1.4% | . | -0.5% | . | 2.6%
Nc1ccc2nc(-c3cccc(-c4nc5ccc(N)cc5[nH]4)c3)[nH]c2c1 | 35.5µM* | ? | -6.9% | ? | . | ?
COc1cccc(NC(=O)C2CCN(S(=O)(=O)c3cccc4nonc34)CC2)c1 | 4.3% | 11.2% | . | 8.4% | . | -15.6%
COC(=O)c1cccc(-c2ccc(C(c3c(C)[nH][nH]c3=O)c3c(C)[nH][nH]c3=O)o2)c1 | -7.3% | ? | ? | 7.08µM* | -16.2% | -5.3%
OC(C1=C/C(=C\c2ccncc2)c2ccccc21)c1ccncc1 (configuration not stated) | -22.3% | . | . | 18.1% | . | .
c1ccc(-n2nnc3ccccc32)cc1 | 18.7% | 5.9% | 0.6% | 29.9% | . | -5.2%
O=C(Nc1ccc(S(=O)(=O)Nc2nccs2)cc1)c1cccc(N2C(=O)c3ccccc3C2=O)c1 | ? | -5.8% | -3.1% | 70.8µM* | -5.3% | 50.1µM*
CC1CS(=O)(=O)CCN1/N=C/c1ccc([N+](=O)[O-])o1 (configuration not stated) | . | . | 1.1%[21 µM] | . | . | .
CCC(Oc1ccc(C)cc1)C(=O)Nc1ccc(S(=O)(=O)Nc2nccs2)cc1 (configuration not stated) | -11.2% | ? | 18.4% | 95.3% | . | 0.3%
O=C(CCCOc1ccccc1)Nc1nnc(C2CCCO2)s1 (configuration not stated) | ? | 31.6µM* | -1.4% | ? | -8.8% | ?
Cc1cc(C)cc(NC(=O)CSCn2nnc3c(=O)[nH]c(Cc4ccc(F)cc4)nc32)c1 | 79.4µM* | 39.8µM* | . | 79.4µM* | . | ?
CCOc1ccc(NC(=O)CN(C)S(=O)(=O)c2ccc(-c3ccc(=O)[nH]n3)s2)cc1 | 89.1µM* | 31.6µM* | -37.2% | ? | . | 39.8µM*

High-throughput results (PubChem BioAssay)
